BAZ2B block – qHTS Assay for Inhibitors of BAZ2B | Bromodomain adjacent to zinc finger domain protein 2B (Homo sapiens), Q9UIF8 | AlphaScreen BAZ2B-H3K14Ac peptide displacement | Potency, µM (doses to about 114 µM), without a hit: at the highest dose activity change, negative = inhibition, actives largely listed as inhibitors | hit rate 4.4% among 360,000 | AID 504333, 2011; note: % is set by controls: 0 for no effect and ±100 for the full control effect; nearly all actives have a fitted effect of over 60% in size
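Multi-concentration screen (max 110 uM) measuring displacement of acetylated histone H3 peptide from BAZ2B by AlphaScreen, using 50 nM protein, 50 nM peptide and 10 ug/mL streptavidin donor plus Ni-chelate acceptor beads.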
L3MBTL1 inh – qHTS Assay for the Inhibitors of L3MBTL1. hit rate 0.66% among 230,000. Potency, µM (series often up to 57.1 µM), inactives show at the top dose activity, negative = inhibition, usual class: inhibitors. AlphaScreen L3MBTL1–H3K9me1 peptide binding; note: % is set by controls: 0 for no effect and ±100 for the full control effect; nearly all actives have a fitted effect of over 60% in size
Target sequence (Q9Y468 whole entry, looked up): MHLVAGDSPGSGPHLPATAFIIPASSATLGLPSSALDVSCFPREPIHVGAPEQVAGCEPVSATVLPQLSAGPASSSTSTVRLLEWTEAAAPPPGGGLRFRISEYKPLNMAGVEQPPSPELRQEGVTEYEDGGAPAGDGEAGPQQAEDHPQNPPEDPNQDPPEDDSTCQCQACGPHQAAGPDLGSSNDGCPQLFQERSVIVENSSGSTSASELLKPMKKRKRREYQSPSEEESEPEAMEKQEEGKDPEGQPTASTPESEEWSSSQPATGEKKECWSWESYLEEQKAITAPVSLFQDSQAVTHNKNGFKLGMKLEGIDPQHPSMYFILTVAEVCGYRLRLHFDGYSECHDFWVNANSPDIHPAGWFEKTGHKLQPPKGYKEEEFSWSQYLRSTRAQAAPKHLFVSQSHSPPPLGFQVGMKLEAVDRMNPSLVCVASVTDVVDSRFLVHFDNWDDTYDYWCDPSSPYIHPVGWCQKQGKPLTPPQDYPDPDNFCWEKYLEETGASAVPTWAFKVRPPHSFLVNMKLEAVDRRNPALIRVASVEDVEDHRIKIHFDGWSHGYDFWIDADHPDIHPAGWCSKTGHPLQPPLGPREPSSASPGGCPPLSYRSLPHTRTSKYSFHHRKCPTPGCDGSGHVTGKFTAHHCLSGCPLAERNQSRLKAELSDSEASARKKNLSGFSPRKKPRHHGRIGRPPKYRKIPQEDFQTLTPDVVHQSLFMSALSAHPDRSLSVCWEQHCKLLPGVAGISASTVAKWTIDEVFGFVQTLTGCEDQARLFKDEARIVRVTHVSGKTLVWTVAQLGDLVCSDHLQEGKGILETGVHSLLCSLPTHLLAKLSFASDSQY
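Read-out is AlphaScreen signal from streptavidin donor and nickel chelate acceptor beads (10 ug/mL final each) bridging L3MBTL1 (50 nM) and biotinylated K9-monomethylated H3(1-15) peptide (75 nM), after 30 min compound exposure at room temperature.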
G9a block – qHTS Assay for Inhibitors of Histone Lysine Methyltransferase G9a; Histone-lysine N-methyltransferase EHMT2 (Homo sapiens), Q96KQ7; G9a H3K9 monomethylation, AlphaScreen, 2 h; Potency, µM (series often up to 102 µM), for the others: at the top dose activity, negative = inhibition, usual class: inhibitors; hit rate 8.8% among 350,000; note: % is set by controls: 0 for no effect and ±100 for the full control effect; nearly all actives have a fitted effect of over 75% in size
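G9a (20 nM) preincubated 15 min RT with compounds, then 500 nM biotinylated H3K9 peptide and 20 uM SAM added; 2 h RT reaction. Monomethyl-H3K9 product detected by AlphaScreen with anti-H3K9me1 antibody, streptavidin donor and anti-rabbit IgG acceptor beads.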
HP1b chromo inh – HTS for Inhibitors of HP1-beta Chromodomain Interactions with Methylated Histone Tails | Chromobox protein homolog 1 (Homo sapiens), P83916 | hit rate 0.56% among 390,000 | AlphaScreen HP1-beta / biotin-H3K9me3 peptide binding | Potency, µM (doses to about 114 µM), for the others: at the top dose activity change, negative = inhibition, usual class: inhibitors | AID 540317, 2011; note: nearly all actives have a fitted effect of over 70% in size
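Compound inhibition of the preformed complex between 50 nM HP1-beta and 50 nM biotinylated H3K9me3 peptide was read by AlphaScreen. Buffer was PBS pH 7.4 with 0.01% Tween-20. Incubations ran 30 min at room temperature, with 10 ug/mL donor/acceptor beads.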
JMJD2A Tudor – qHTS Assay for Inhibitors of JMJD2A-Tudor Domain | hit rate 4.4% among 390,000 | Lysine-specific demethylase 4A (Homo sapiens), O75164 | AlphaScreen JMJD2A-Tudor / H3K4me3 peptide binding | Potency, µM (series often up to 114 µM), without a hit: at the top dose activity change, negative = inhibition, actives largely listed as inhibitors; note: % is set by controls: 0 for no effect and ±100 for the full control effect; nearly all actives have a fitted effect of over 50% in size
The depositor's hits bear a star; ? = inconclusive; / = no result shown; [ ] = remark or other dose. The list is not random: actives were taken first. Their share in the collection is about 11%. Calls come from the whole dose curve; as a rule, active = well fitted inhibition curve with a large enough effect; inconclusive = small, poorly fitted or top-dose-only effect; inactive = no such curve, though single readings can be large or run the other way. Potency is the fitted concentration of half-maximal effect.

SMILES | BAZ2B block | L3MBTL1 inh | G9a block | HP1b chromo inh | JMJD2A Tudor
Cc1cc(N2CCC(C)CC2)nc2ccc(NC(=O)CCC(=O)N3CCN(c4ccccc4F)CC3)cc12 | -2% | / | -2%[59 µM] | 26% | 7%
COc1cccc(-c2c(C(=O)N/N=C(\C)c3ccc(Cl)s3)nnn2-c2nonc2N)c1 | -5% | / | / | 41% | -13%
O=C(O)c1ccc(C2Nc3ccccc3-c3nnc(SCc4ccc(Cl)cc4)nc3O2)cc1 (stereo not drawn) | 50µM* | / | -27%[59 µM] | 7% | ?
CC(=O)Nc1nc2n(n1)C(c1ccc(F)cc1)C=C(c1ccccc1)N2 (stereo not drawn) | 22µM* | -28% | 8.9µM* | 25% | ?
CCCC(C(=O)O)n1c(O)c(C=C2N=c3ccccc3=N2)sc1=S (stereo not drawn) | -32% | -15% | ? | -2% | 20µM*
Cc1ccc(N=C2C(=O)Nc3c(C)cccc32)cc1 | -35% | -4% | 14% | 25% | -9%
CCOC(=O)C1=C(Cn2cnc3ccccc32)NC(=O)NC1c1ccc(OC)cc1 (stereo not drawn) | 56µM* | / | -1% | 3% | -18%
NC1=NC(=O)/C(=C/c2ccc(Br)cc2)S1 | -28% | 5%[2.29 µM] | 13%[0.501 µM] | 28% | -4%
CC(=O)Nc1ccc(S(=O)(=O)Nc2ccc(C(=O)NCC(=O)O)cc2)cc1 | -15% | 10% | 20µM* | 28% | 0%
Oc1ccc(NCc2ccccc2OCc2ccc(Cl)cc2)cc1 | -25% | / | 7.9µM* | 5% | ?
CC(=O)Nc1cc(=O)c2cccnc2[nH]1 | / | / | / | 2% | 50µM*
COc1ccc(N2CCN(c3nccs3)CC2)cc1 | -38% | / | 50µM* | -10% | ?
CN(C)c1ccc(CN(C)C2CCCCC2)cc1 | ? | / | 50µM* | 1% | -31%
C[C@H](NC(=O)[C@@H]1Cc2ccccc2CN1C(=O)OC(C)(C)C)C(=O)NC1CCCCC1 | -12% | / | 10% | 28% | 7%
CCN(CC)c1ccc(C2C(C(=O)OCCOC(C)C)=C(C)NC3=C2C(=O)CCC3)cc1 (stereo not drawn) | 50µM* | -15% | 10µM* | -7% | ?
Cc1ccc(C)c(S(=O)(=O)Nc2ccc(O)c3ccccc23)c1 | 50µM* | -45% | 28µM* | 16µM* | 50µM*
Clc1nc(Cl)nc(-c2cn(-c3ccccc3)c3ccccc23)n1 | ? | 2% | 13µM* | 18% | 79µM*
O=C(CSc1ncnc2nc[nH]c12)c1ccc2ccccc2c1 | -22% | 22% | -12%[59 µM] | 17% | 79µM*
COc1ccc(OC)c(CCNC(=O)c2ccc3c(=O)[nH]c4c(C(=O)NC(C)C)sc(=S)n4c3c2)c1 | 40µM* | / | / | ? | 56µM*
C[C@H](NC(=O)[C@@H]1Cc2ccccc2CN1)C(=O)Nc1ccc2c(c1)OCCO2 | -9% | / | 16%[0.0925 µM] | 21% | -16%
Cc1ccc(C)c(NC(=O)CN(C)C(=O)c2cc(C3CC3)nn2-c2ccccc2)c1 | / | -2% | / | 30% | -7%
O=C(c1ccccc1)c1ccccc1C(=O)c1ccccc1 | 9% | 8% | 14%[0.501 µM] | 24% | 3%
Cn1c(SCC(=O)NC2CCCCC2)nnc1-c1ccccn1 | 79µM* | / | 28% | 24% | 2%
COc1ccccc1CNC(=O)CCCn1c(=O)c2cccn2c2ccccc21 | 4% | / | 9%[59 µM] | 88% | -31%
COc1cccc(C(=O)Oc2c(CN3CCOCC3)cc(Cl)c3cccnc23)c1 | 45µM* | / | -33% | 33% | 50µM*
SMILES | BAZ2B block | L3MBTL1 inh | G9a block | HP1b chromo inh | JMJD2A Tudor
COc1ccc(-c2nc(S(=O)(=O)c3ccc(C)cc3)c(N3CCCCC3)o2)cc1 | ? | / | 3.5µM* | ? | 50µM*
COc1ccc(OC)c(CNc2ncnc3onc(C)c23)c1 | -3%[57.1 µM] | / | -15%[59 µM] | 38% | -24%
O=C(Nc1cccc(Cl)c1Cl)c1cc2nc(-c3ccc4c(c3)OCO4)cc(C(F)(F)F)n2n1 | -13% | / | 1%[59 µM] | 12% | -9%
O=S(=O)(c1ccc(F)cc1)N1CC2CCCN2c2ccc(C(F)(F)F)cc21 (stereo not drawn) | -8% | 8% | 89%[59 µM] | 32% | -10%
O=C(NC(=S)NCc1ccc(F)cc1)c1ccccc1 | -13% | -4% | 50µM* | 8% | -10%
CCOc1cc(/C=N/n2c(C)nc3ccccc3c2=O)ccc1O | -11% | / | 5% | -31% | -15%
Cc1cc2cc(C)c3nnc(SCC(=O)N4CCN(C(=O)c5ccco5)CC4)n3c2cc1C | / | / | / | 17% | -11%
Clc1ccccc1CSc1nnc(-c2ccccn2)n1Cc1ccco1 | 56µM* | -1% | ? | 0% | 56µM*
Cc1cc(C)cc(-n2c(SCC(=O)Nc3cccc(F)c3)nc3c([nH]c4ccccc43)c2=O)c1 | 0% | / | 2%[59 µM] | 25%[57 µM] | -1%
COc1ccc(-c2cc(-c3ccccc3)nc(SCC(=O)Nc3ccccc3C)c2C#N)cc1 | -14% | / | 13µM* | -12% | -11%
CCc1ccccc1N1CSC2=C(C#N)C(c3ccccc3F)CC(=O)N2C1 (stereo not drawn) | 56µM* | -4% | 0.79µM* | ? | 22µM*
COc1ccc(OC)c(NC(=O)Cn2cc(S(=O)(=O)c3ccccc3)c(=O)c3cc(C)ccc32)c1 | -15% | / | -39%[59 µM] | 19% | -12%
COc1cccc(C2/C(=C(\O)c3ccc4c(c3)OCCO4)C(=O)C(=O)N2c2nnc(C)s2)c1 (stereo not drawn) | ? | / | -6%[0.501 µM] | 3%[57 µM] | -17%
CC(=O)OCC(NC(=O)C(CCCCNC(=O)OCc1ccccc1)NC(=O)OC(C)(C)C)C1OC(n2ccc(=O)[nH]c2=O)C(OC(C)=O)C1OC(C)=O (stereo not drawn) | / | / | / | 27% | -14%
O=C(/C=C/c1ccc([N+](=O)[O-])cc1)N1CCN(S(=O)(=O)c2cccs2)CC1 | 2% | 5% | 50µM* | 27% | -8%
COc1ccc(C2CC(=O)Oc3c(C(CCN4CCOCC4)c4ccc5c(c4)OCO5)c(OC)cc(OC)c32)cc1 (stereo not drawn) | / | / | / | -28% | 56µM*
O=C1NC(c2ccccc2)N=C2Oc3ccccc3C=C12 (stereo not drawn) | / | / | / | 30% | -3%
O=[N+]([O-])c1ccccc1N/N=C/c1cc2ccccc2nc1Cl | ? | / | 50µM* | 1% | ?
CCc1ccc2oc(C(=O)N(Cc3ccc(N(C)C)cc3)Cc3ccco3)c(C)c2c1 | 8.9µM* | / | 10µM* | ? | 18µM*
CCNC(=S)NS(=O)(=O)c1ccc(Cl)cc1 | -2% | 0% | ? | -11% | 25µM*
Cc1ccc(N2CCN(C(=O)NCc3noc4ccccc34)CC2C)cc1 (stereo not drawn) | -30% | / | -31%[59 µM] | 55% | -5%
COc1ccc(CNC(=O)CCc2c(C)nn(-c3ccc(N4CCOCC4)nn3)c2C)c(OC)c1 | -15% | / | 0%[59 µM] | -4% | -11%
COc1ccccc1CNC(=O)CSc1nc(C)cs1 | -2% | 7% | 12% | 40% | -5%

Screens: PubChem BioAssay, National Center for Advancing Translational Sciences (NCATS)
